Assay results published in PubChem BioAssay (NCI).
Values joined by “and” are separate entries in the source; they are usually repeats but may differ in a detail not shown here. Equal values may be shown once. About 79,000 compounds went through this panel and 15% of them were active in at least one assay; those are over-represented in the sample as a whole. Values without a mark were called inactive. Active and inactive are the calls of the source. Cut-off read from the data, not from the text of the source: active = growth inhibition above about 70%; inactive = the rest.

What was measured:
[1] = NCI Yeast Anticancer Drug Screen. Data for the rad50 strain (AID 155);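 note: 0% = growth of vehicle-only cultures of the same strain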; conditions: S. cerevisiae rad50 strain growth inhibition, hits give high values
Summary of the method: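 Vehicle-treated cultures provide the reference for the growth inhibition reported for compound-exposed, repair-deficient yeast.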

[2] = NCI Yeast Anticancer Drug Screen. Data for the sgs1 mgt1 strain (AID 161);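 note: 0% = growth of cultures given vehicle only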; conditions: S. cerevisiae sgs1 mgt1 strain, hits give high values
Summary of the method: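 Read-out: growth inhibition vs vehicle controls. Cells: mutant yeast strain deficient in DNA damage repair.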

[3] = NCI Yeast Anticancer Drug Screen. Data for the cln2 rad14 strain (AID 165);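 note: 0% = growth equal to vehicle treated cultures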; conditions: S. cerevisiae cln2 rad14 strain, hits give high values
Summary of the method: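 cln2 rad14 yeast strain; compound exposure; growth inhibition read vs vehicle controls.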

[4] = NCI Yeast Anticancer Drug Screen. Data for the bub3 strain (AID 167); conditions: S. cerevisiae bub3 mutant strain, hits give high values
Summary of the method: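 Mutant yeast screening strain plus compound; vehicle-treated cultures serve as the 0% inhibition reference.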

[5] = NCI Yeast Anticancer Drug Screen. Data for the mlh1 rad18 strain (AID 175); conditions: S. cerevisiae mlh1 rad18 strain growth inhibition, hits give high values
Summary of the method: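 Yeast w/ defined DNA-repair lesions; compound exposure; growth vs vehicle controls → % inhibition.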

[6] = NCI Yeast Anticancer Drug Screen. Data for the mec2-1 strain (AID 157); conditions: S. cerevisiae mec2-1 strain, hits give high values
Summary of the method: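 Yeast mec2-1 mutant treated with compound. Readout: growth inhibition vs vehicle controls.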

[7] = at 5.0 µM (retest, dose inferred, filed as 0.5)
[8] = at 50.0 µM (retest, dose inferred, filed as 5.0)

Structure (SMILES): O=C1NC(=O)N(c2ccc(Cl)c(Cl)c2)C1=O
- growth inhibition [1, 7]: -1%
- growth inhibition [1, 8]: 8%
- growth inhibition ([1]; at 50.0 µM): 71.2% (active)
- growth inhibition [2, 7]: 0%
- growth inhibition [2, 8]: 7%
- growth inhibition ([2]; at 50.0 µM): 41.5%
- growth inhibition [3, 7]: -4%
- growth inhibition [3, 8]: 5%
- growth inhibition ([3]; at 50.0 µM): 24.8%
- growth inhibition [4, 7]: -5%
- growth inhibition [4, 8]: -1%
- growth inhibition ([4]; at 50.0 µM): 44.5%
- growth inhibition [5, 7]: -4%
- growth inhibition [5, 8]: 4%
- growth inhibition ([5]; at 50.0 µM): 27.9%

Structure (SMILES): Cc1c(CCl)c(=O)oc2c(C)c3occ(CCl)c(=O)c3cc12
- growth inhibition [6, 7]: 20%
- growth inhibition [6, 8]: 31%
- growth inhibition ([6]; at 50.0 µM): 82.5% (active)
- growth inhibition [2, 7]: 17%
- growth inhibition [2, 8]: 42%
- growth inhibition ([2]; at 50.0 µM): 84.5% (active)
- growth inhibition [3, 7]: 41%
- growth inhibition [3, 8]: 60%
- growth inhibition ([3]; at 50.0 µM): 85.4% (active)
- growth inhibition [4, 7]: 28%
- growth inhibition [4, 8]: 57%
- growth inhibition ([4]; at 50.0 µM): 87.5% (active)
- growth inhibition [5, 7]: 29%
- growth inhibition [5, 8]: 67%
- growth inhibition ([5]; at 50.0 µM): 77.7% (active)

Structure (SMILES): CC(=O)Nc1cccc2cc(O)ccc12
- growth inhibition ([1]; at 50.0 µM): 16.8% and 18.5% and 17%
- growth inhibition ([6]; at 50.0 µM): -5.9% and 4.7% and -9.55%
- growth inhibition ([2]; at 50.0 µM): -2.2% and -3.8% and 10.3%
- growth inhibition ([3]; at 50.0 µM): -11.6% and -20.1% and 11.6%
- growth inhibition ([4]; at 50.0 µM): -11.8% and -11.7% and -4.3%
- growth inhibition ([5]; at 50.0 µM): 23.2% and 18.1% and 22.8%

Structure (SMILES): CCN(CC)Cc1cc(N=Nc2c(O)ccc3c(N=Nc4ccc(O)c(CN(CC)CC)c4)c(O)ccc23)ccc1O
- growth inhibition [6, 7]: -2%
- growth inhibition [6, 8]: 53%
- growth inhibition ([6]; at 50.0 µM): 85.4% (active)
- growth inhibition [2, 7]: 1%
- growth inhibition [2, 8]: 76% (active)
- growth inhibition ([2]; at 50.0 µM): 94.3% (active)
- growth inhibition [3, 7]: -7%
- growth inhibition [3, 8]: 56%
- growth inhibition ([3]; at 50.0 µM): 56.6%
- growth inhibition [4, 7]: -1%
- growth inhibition [4, 8]: 61%
- growth inhibition ([4]; at 50.0 µM): 65.8%
- growth inhibition [5, 7]: -1%
- growth inhibition [5, 8]: 72% (active)
- growth inhibition ([5]; at 50.0 µM): 93.7% (active)

Structure (SMILES): CC(=O)NC1=C(Oc2ccccc2)C(=O)c2ccccc2C1=O
- growth inhibition [6, 7]: 98% (active)
- growth inhibition [6, 8]: 100% (active)
- growth inhibition ([6]; at 50.0 µM): 97.8% (active)
- growth inhibition [2, 7]: 88% (active)
- growth inhibition [2, 8]: 100% (active)
- growth inhibition ([2]; at 50.0 µM): 99.1% (active)
- growth inhibition [3, 7]: 89% (active)
- growth inhibition [3, 8]: 100% (active)
- growth inhibition ([3]; at 50.0 µM): 70% (active)
- growth inhibition [4, 7]: 98% (active)
- growth inhibition [4, 8]: 100% (active)
- growth inhibition ([4]; at 50.0 µM): 94.5% (active)
- growth inhibition [5, 7]: 96% (active)
- growth inhibition [5, 8]: 99% (active)
- growth inhibition ([5]; at 50.0 µM): 99.1% (active)

Structure (SMILES): O=C(O)c1ccccc1Cc1ccc2c(c1)Cc1ccccc1-2
- growth inhibition [1, 7]: 2%
- growth inhibition [1, 8]: 76% (active)
- growth inhibition ([1]; at 50.0 µM): 62.5%
- growth inhibition [6, 7]: -5%
- growth inhibition [6, 8]: 67%
- growth inhibition ([6]; at 50.0 µM): 66.3%
- growth inhibition [4, 7]: -6%
- growth inhibition [4, 8]: 68%
- growth inhibition ([4]; at 50.0 µM): 50.4%
- growth inhibition [5, 7]: 14%
- growth inhibition [5, 8]: 80% (active)
- growth inhibition ([5]; at 50.0 µM): 79.2% (active)

Structure (SMILES): C/C(Cl)=N\OC(=O)Nc1ccc(C)cc1
- growth inhibition [1, 7]: 4%
- growth inhibition [1, 8]: 99% (active)
- growth inhibition ([1]; at 50.0 µM): 55.6%
- growth inhibition [6, 7]: -2%
- growth inhibition [6, 8]: 99% (active)
- growth inhibition ([6]; at 50.0 µM): 79.5% (active)
- growth inhibition [3, 7]: 4%
- growth inhibition [3, 8]: 86% (active)
- growth inhibition ([3]; at 50.0 µM): 53.6%
- growth inhibition [4, 7]: 11%
- growth inhibition [4, 8]: 98% (active)
- growth inhibition ([4]; at 50.0 µM): 74% (active)
- growth inhibition [5, 7]: -3%
- growth inhibition [5, 8]: 96% (active)
- growth inhibition ([5]; at 50.0 µM): 60.4%

Structure (SMILES): O=C(O)Cc1ccccc1CCc1ccccc1Cl
- growth inhibition [6, 7]: -11%
- growth inhibition [6, 8]: 72% (active)
- growth inhibition ([6]; at 50.0 µM): 82.5% (active)
- growth inhibition [2, 7]: -19%
- growth inhibition [2, 8]: 71% (active)
- growth inhibition ([2]; at 50.0 µM): 83.5% (active)
- growth inhibition [3, 7]: -2%
- growth inhibition [3, 8]: 74% (active)
- growth inhibition ([3]; at 50.0 µM): 87.1% (active)
- growth inhibition [4, 7]: 2%
- growth inhibition [4, 8]: 83% (active)
- growth inhibition ([4]; at 50.0 µM): 77.1% (active)
- growth inhibition [5, 7]: -19%
- growth inhibition [5, 8]: 83% (active)
- growth inhibition ([5]; at 50.0 µM): 81.3% (active)

Structure (SMILES): O=C(O)C1C2CC3C(OC(=O)C31)C2Br (centres undefined)
- growth inhibition ([1]; at 50.0 µM): 11.9% and 4.1% and 9.9%
- growth inhibition ([6]; at 50.0 µM): 2.75% and 16.8% and -4.3%
- growth inhibition ([2]; at 50.0 µM): -22.2% and 2.5% and 6.9%
- growth inhibition ([3]; at 50.0 µM): -24.1% and -98.7% and -25.1%
- growth inhibition ([4]; at 50.0 µM): -47.9% and 10.9% and 11.8%
- growth inhibition ([5]; at 50.0 µM): 11.2% and 18.6% and 32%

Structure (SMILES): CC(=O)c1csc2c1C(=O)c1scc(C(C)=O)c1C2=O
- growth inhibition [1, 7]: 26%
- growth inhibition [1, 8]: 48%
- growth inhibition ([1]; at 50.0 µM): 48.5%
- growth inhibition [2, 7]: 24%
- growth inhibition [2, 8]: 43%
- growth inhibition ([2]; at 50.0 µM): 90.3% (active)
- growth inhibition [3, 7]: 14%
- growth inhibition [3, 8]: 36%
- growth inhibition ([3]; at 50.0 µM): 88.6% (active)
- growth inhibition [4, 7]: 37%
- growth inhibition [4, 8]: 47%
- growth inhibition ([4]; at 50.0 µM): 90.3% (active)
- growth inhibition [5, 7]: 32%
- growth inhibition [5, 8]: 49%
- growth inhibition ([5]; at 50.0 µM): 87% (active)
